The record followed here is PubChem BioAssay AID652062 (Broad Institute, 2013).

The campaign covered roughly 1,400 compounds. About 1,100 (79%) were called active.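 The calls were made as follows: active = fitted half-maximal concentration of a falling signal no higher than twice the top valid dose in every test run; inconclusive = runs disagree, or flat partial inhibition, or poor fit; inactive = every run inactive: flat, wrong direction, or potency beyond limit.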 The set was probably picked from earlier hits. These entries were drawn from the full list. Results with a measured potency or affinity are listed apart.

A short description of this assay: HIV-1 AD8 envelope cell-cell fusion blockers – cherry-pick, dose response (AID 652062). The settings on record: HeLa-AD8 Env / CEM-CCR5 cell fusion, luciferase; at 35 µM (top of the series) unless noted.
`CC(C)NC(=O)N(C)C[C@@H]1Oc2ccc(NC(=O)C3CC3)cc2CC(=O)N([C@H](C)CO)C[C@H]1C`: the activity change, negative = inhibition is -3.87%.
As to `CC(C)NC(=O)N(C)C[C@@H]1Oc2ccc(NC(=O)C3CC3)cc2CC(=O)N([C@@H](C)CO)C[C@@H]1C`, the activity change, negative = inhibition was -3.66%.
For `Nc1ncn([C@H]2C[C@H](O)[C@@H](CO)O2)c(=O)n1`, the activity change, negative = inhibition is 8.34%.
Regarding `C[C@@H]1CN([C@@H](C)CO)S(=O)(=O)c2ccc(-c3ccccc3)cc2O[C@H]1CN(C)S(C)(=O)=O`, the activity change, negative = inhibition came out at 54.4%.
In the case of `Nc1nc2c(ncn2[C@@H]2O[C@H](C(=O)NCC(c3ccccc3)c3ccccc3)[C@@H](O)[C@H]2O)c(=O)[nH]1`, the activity change, negative = inhibition amounted to 19.5%.
`C[C@@H]1CN([C@H](C)CO)C(=O)c2cccc(NS(=O)(=O)c3cn(C)cn3)c2O[C@H]1CN(C)C(=O)Nc1ccc(F)cc1`: the activity change, negative = inhibition is 0.184%.
In the case of `O=C(CC1C(=O)NCCN1Cc1cccc(F)c1)NC1CCCCC1` (stereo unspecified), the activity change, negative = inhibition amounted to 73.6%.
Consider `CCN(CCn1cccn1)C(=O)CC1C(=O)NCCN1CCc1ccccc1` (stereo unspecified), for which the activity change, negative = inhibition was 27.6%.
For the molecule `CCCCNC(=O)C[C@H]1C[C@@]2(C(=O)OC)C(=C[C@H](C(C)(C)C)O[C@@H]2C)N(Cc2ccc3c(c2)OCO3)C1=O`, the activity change, negative = inhibition amounted to 26.7%.
In the case of `Cc1ccc2c(c1)c1c3n2CCN(CC(N)=O)C3CCC1` (stereo unspecified) it was 38.7%.
As to `Cc1ccc(Cn2ncc3c(N4CCN(c5ccc(C)cc5)CC4)ncnc32)cc1`, the activity change, negative = inhibition was -19.9%.
In the case of `Cc1ccc(-n2ncc3c(N4CCN(c5ccccc5)CC4)ncnc32)c(C)c1`, the activity change, negative = inhibition was -35.1%.
On to `COc1ccc(NS(=O)(=O)c2cccc(C(=O)NNC(=O)CNC(=O)c3ccc(C)cc3)c2)cc1`, for which the activity change, negative = inhibition was determined as 3.44%.
Regarding `CCOC(=O)[C@]12CCC=C1N(Cc1ccc3c(c1)OCO3)C(=O)[C@H](CC(=O)NCC13CC4CC(CC(C4)C1)C3)C2`, the activity change, negative = inhibition amounted to 17.3% [at 16 µM].
As to `COC(=O)[C@]12CCCCC=C1N(Cc1ccco1)C(=O)[C@H](CC(=O)NCCc1ccccc1OC)C2`, the activity change, negative = inhibition turned out to be 99.6%.
The figure for `C[C@@H]1CN([C@H](C)CO)C(=O)c2cc(NC(=O)Nc3ccccc3)ccc2O[C@@H]1CN(C)S(=O)(=O)c1ccccc1` is 138%; for `CCOC(=O)[C@@H]1[C@H]2COc3cc(OC)ccc3[C@H]2N2C(=O)N(c3cccc(F)c3)C(=O)[C@@]12C` it is 236%; for `CCN(CC)S(=O)(=O)c1ccc(NC(=O)Nc2cccc(C(F)(F)F)c2)cc1` it is -121%.
With `C[C@H]1CN([C@@H](C)CO)C(=O)c2cccc(NC(=O)Nc3ccc(C(F)(F)F)cc3)c2O[C@H]1CN(C)S(=O)(=O)c1ccccc1`, the activity change, negative = inhibition was -14.4%.
Turning to `CCc1nnc(NC(=O)[C@@H](NC(=O)c2cccc(S(=O)(=O)N(CC)CC)c2)C(C)C)s1`, the activity change, negative = inhibition is 52.6%.
Consider `O=C(NCc1ccco1)c1ccc(Cn2c(=O)c3ccccc3n(Cc3cccc(F)c3)c2=O)cc1`, for which the activity change, negative = inhibition is 15.9%.
For the molecule `CCCCCn1c(C(C)NC(=O)CCC)nc2ccccc21` (stereo unspecified), the activity change, negative = inhibition was -19.3%.
`COc1cc2c(c(OC)c1OC)[C@@]1(c3ccccc3)CCCC[C@H]1[C@@H]2NC(=O)C(F)(F)F`: the activity change, negative = inhibition was -28.2%.
In the case of `Cc1ccc(NS(=O)(=O)c2cc(C(=O)N(C)C3CCN(C)CC3)ccc2Cl)cc1Cl` it was 81.1%; in that of `CCN(c1nc(N)c(C(=O)N=C(N)N)nc1Cl)C(C)C`, -8.55%.
In the case of `Cc1[nH]c2ccccc2c1/C=N\NC(=O)c1ccccc1Cl` it was 8.5%.
`CN1CCc2ccccc2Cc2[nH]c3ccccc3c2CC1`: the activity change, negative = inhibition was -17.8%.
Regarding `CC(C)OCCCn1c(=S)[nH]c2ccc(N3CCOCC3)cc2c1=O`, the activity change, negative = inhibition was -27.3%.
The figure for `O=C(NCc1ccccc1)[C@@H]1CCCN1C(=O)[C@@H]1CCCN1C(=O)c1cccc2ccccc12` is -3.32%; for `Cc1cc(C(=O)N2CCC(C(=O)O)CC2)c(C(F)(F)F)o1` it is -10.2%; for `C[C@@H]1CN([C@@H](C)CO)C(=O)c2cc(NC(=O)c3ccccc3)ccc2O[C@@H](C)CCCCO[C@H]1CN(C)Cc1ccc(C(=O)O)cc1` it is 52.2%.
Regarding `C[C@@H]1CN([C@@H](C)CO)C(=O)c2cc(NC(=O)c3ccncc3)ccc2O[C@H]1CN(C)Cc1ccncc1`, the activity change, negative = inhibition is 56.3%.
In the case of `COc1ccc(CN(C)C[C@@H]2Oc3ccc(NC(=O)Nc4ccc(OC)cc4)cc3C(=O)N([C@H](C)CO)C[C@@H]2C)cc1` it was 64%.
On to `C[C@@H]1CN([C@@H](C)CO)C(=O)c2cc(NC(=O)c3ccncc3)ccc2O[C@@H]1CN(C)Cc1ccncc1`, for which the activity change, negative = inhibition was found to be 34.4%.
Regarding `O=c1[nH]c(=O)n([C@H]2C[C@H](O)[C@@H](CO)O2)cc1F`, the activity change, negative = inhibition was -10.2%.
The figure for `Cc1cc(C)nc(/N=C(\N)Nc2ccc(CC(=O)OC(C)C)cc2)n1` is 39.8%; for `C[C@@]12C(=O)N(Cc3ccc(F)cc3)CC(=O)N1[C@H]1c3cc(Cl)ccc3OC[C@@H]1[C@@H]2c1ccccc1` it is 19.5%.
As to `CN(C[C@H](Cc1ccccc1)N(C[C@H](c1ccccc1)N(CCc1ccccc1)N=O)N=O)N=O`, the activity change, negative = inhibition was -5.55%.
Consider `C[C@@H]1CN([C@@H](C)CO)C(=O)c2cc(NS(=O)(=O)c3ccccc3)ccc2O[C@H]1CN(C)Cc1ccc(Oc2ccccc2)cc1`, for which the activity change, negative = inhibition worked out at 132%.
With `Cc1ccc(S(=O)(=O)Nc2ccc3c(c2)CC(=O)N([C@@H](C)CO)C[C@H](C)[C@@H](CN(C)Cc2ccc(-c4ccccc4)cc2)O3)cc1`, the activity change, negative = inhibition stood at 215% [at 18 µM].
With `Cc1ccc(S(=O)(=O)Nc2ccc3c(c2)C(=O)N([C@H](C)CO)C[C@@H](C)[C@H](CN(C)S(=O)(=O)c2ccc(F)cc2)O3)cc1`, the activity change, negative = inhibition is -22.9% [at 16 µM].
With `O=C(C1CCCCC1)N1CCCC(c2nc3c(nnn3Cc3ccccc3)c(=O)[nH]2)C1` (stereo unspecified), the activity change, negative = inhibition was -8.09% [at 16 µM].
In the case of `C[C@H](CO)N1C[C@H](C)[C@H](CN(C)S(=O)(=O)c2ccccc2)Oc2ccc(NS(=O)(=O)c3ccc(F)cc3)cc2CC1=O` it was 10.2%; in that of `C[C@H](CO)N1C[C@H](C)[C@@H](CN(C)S(=O)(=O)c2ccc(F)cc2)Oc2ccc(NS(=O)(=O)c3cn(C)cn3)cc2CC1=O`, 35.3%.
`Cc1ccc(S(=O)(=O)N(C)C[C@@H]2Oc3ccc(NS(=O)(=O)c4c(C)noc4C)cc3CC(=O)N([C@H](C)CO)C[C@@H]2C)cc1`: the activity change, negative = inhibition was -10.8%.
In the case of `CCNc1ncnc2c1cnn2C1CCCO1` (stereo unspecified) it was -11.7%; in that of `C[C@@H]1CN([C@@H](C)CO)C(=O)Cc2cc(NC(=O)NC3CCCCC3)ccc2O[C@@H]1CN(C)S(=O)(=O)c1ccc(Cl)cc1`, -18.9%.
The figure for `CCS(=O)(=O)N[C@H]1CC[C@@H](CC(=O)NCc2ccc(Cl)cc2)O[C@@H]1CO` is 46.4%; for `O=C(Nc1cccc(F)c1)N[C@H]1CC[C@@H](CCNS(=O)(=O)c2cccc(Cl)c2)O[C@H]1CO` it is 15.8%.
The figure for `COc1cccc(CNC(=O)C[C@@H]2C=C[C@H](NC(=O)C3CCC3)[C@H](CO)O2)c1` is 64%; for `C[C@@H]1CN([C@H](C)CO)C(=O)c2cccc(NS(=O)(=O)c3ccc(Cl)cc3)c2O[C@H]1CN(C)CC1CCCCC1` it is 87% [at 8 µM].
Regarding `C[C@H](CO)N1C[C@H](C)[C@H](CN(C)C(=O)Nc2ccccc2)Oc2c(NS(=O)(=O)c3ccc(F)cc3)cccc2C1=O`, the activity change, negative = inhibition came to 63.4% [at 8 µM].
As to `CNC[C@@H]1Oc2c(N)cccc2C(=O)N([C@@H](C)CO)C[C@@H]1C`, the activity change, negative = inhibition is -6.55%.
Take `C[C@@H]1CN([C@H](C)CO)C(=O)c2cccc(NC(=O)c3cnccn3)c2O[C@H]1CN(C)Cc1ccccc1`: the activity change, negative = inhibition stood at 8.76%.
For `C[C@H]1CN([C@@H](C)CO)C(=O)c2cccc(NC(=O)C3CCCCC3)c2O[C@H]1CN(C)S(C)(=O)=O`, the activity change, negative = inhibition is 43.4%.
In the case of `COc1ccccc1N/C(N)=N/c1nc(CSc2ccc(C)cc2)cc(=O)[nH]1` it was -51.5%; in that of `CCOC(=O)c1ccc(NC2c3ncccc3C(=O)N2Cc2ccc(F)cc2)cc1` (stereo unspecified), -27%.
Consider `CCOC(=O)C1=C(C)N=C2c3ccccc3C(=O)C2C1c1ccc(Cl)cc1` (stereo unspecified), for which the activity change, negative = inhibition is -84.7%.
The figure for `CC(CCc1ccco1)NC(=O)CCc1nnc2ccc(NCc3ccccc3Cl)nn12` (stereo unspecified) is 87.2%.
In the case of `COc1cccc(S(=O)(=O)N[C@H]2CC[C@@H](CCN)O[C@@H]2CO)c1`, the activity change, negative = inhibition is 11.2%.
With `COc1cccc(S(=O)(=O)N[C@@H]2CC[C@H](CCN)O[C@H]2CO)c1`, the activity change, negative = inhibition turned out to be 3.96%.
In the case of `O=C(Nc1cc2c3c(c1)CC(=O)N3CCC2)c1ccc(Cl)cc1`, the activity change, negative = inhibition worked out at 197% [at 16 µM].
With `CCCNC(=O)C[C@@H]1C[C@H]2c3cc(NC(=O)c4cccnc4)ccc3O[C@H]2[C@H](CO)O1`, the activity change, negative = inhibition was determined as 6.61%.
As for `COc1ccccc1CNC(=O)C[C@H]1C[C@@H]2c3cc(NC(=O)c4cccnc4)ccc3O[C@@H]2[C@@H](CO)O1`, the activity change, negative = inhibition is 64.7%.
For the molecule `CCN(CC)C(=O)c1ncn2c1C(=O)NC[C@@H]2C`, the activity change, negative = inhibition was -31.4%.
In the case of `CC1CCN(C(=O)c2ncn3c2C(=O)NC[C@@H]3C)CC1`, the activity change, negative = inhibition came to 15.1%.
The figure for `Cc1ccc(-c2ccc3c(c2)O[C@@H](CN(C)C(=O)C2CCCCC2)[C@H](C)CN([C@H](C)CO)S3(=O)=O)cc1` is 53.1% [at 16 µM]; for `CCCC#Cc1ccc2c(c1)O[C@@H](CN(C)C(=O)C1CCCCC1)[C@H](C)CN([C@H](C)CO)S2(=O)=O` it is 90.1% [at 16 µM].
Take `C[C@@H]1CN([C@H](C)CO)S(=O)(=O)c2ccc(C#Cc3cccc(F)c3)cc2O[C@@H]1CN(C)C(=O)CN1CCOCC1`: the activity change, negative = inhibition worked out at 80.2%.
In the case of `CCC(=O)N(C)C[C@H]1Oc2cc(/C=C/c3ccccc3)ccc2S(=O)(=O)N([C@@H](C)CO)C[C@H]1C`, the activity change, negative = inhibition was -29.3%.
In the case of `CC(C)C#Cc1ccc2c(c1)O[C@@H](CN(C)C(=O)C1CCCCC1)[C@H](C)CN([C@H](C)CO)S2(=O)=O` it was 41.8% [at 16 µM]; in that of `C[C@@H]1CN([C@@H](C)CO)S(=O)(=O)c2ccc(-c3ccc(F)cc3)cc2O[C@H]1CN(C)C(=O)C1CCCCC1`, -27.8%.
For `Cc1ccc(C(=O)NCc2ccccn2)cc1S(=O)(=O)N1CCCCC1`, the activity change, negative = inhibition came to 24.4%.
Consider `Cc1ccc(S(=O)(=O)N(C)C[C@H]2Oc3ccc(NC(=O)Nc4cccc5ccccc45)cc3C(=O)N([C@H](C)CO)C[C@@H]2C)cc1`, for which the activity change, negative = inhibition came to 64%.
For the molecule `CO[C@H]1CN(C)C(=O)c2cc(NS(=O)(=O)c3ccc(Cl)cc3)ccc2OC[C@@H](C)N(C)C[C@@H]1C`, the activity change, negative = inhibition worked out at 45%.
In the case of `CO[C@H]1CN(C)C(=O)c2ccc(NC(=O)C3CC3)cc2OC[C@@H](C)N(C(C)=O)C[C@@H]1C`, the activity change, negative = inhibition came out at 20%.
With `CO[C@@H]1CN(C)C(=O)c2ccc(NS(C)(=O)=O)cc2OC[C@@H](C)N(C(=O)C2CCCCC2)C[C@H]1C`, the activity change, negative = inhibition turned out to be 26.2%.
On to `CCS(=O)(=O)Nc1ccc2c(c1)C(=O)N(C)C[C@H](OC)[C@@H](C)CN(C(=O)C1CCC1)[C@H](C)CO2`, for which the activity change, negative = inhibition is 25.1%.
As to `CCCC(=O)Nc1ccc2c(c1)OC[C@@H](C)N(C(=O)CN(C)C)C[C@H](C)[C@@H](OC)CN(C)C2=O`, the activity change, negative = inhibition was -23.4%.
Regarding `CCCC(=O)Nc1ccc2c(c1)OC[C@H](C)N(Cc1ccncc1)C[C@H](C)[C@H](OC)CN(C)C2=O`, the activity change, negative = inhibition was -9.34%.
The figure for `CCC(=O)Nc1ccc2c(c1)C(=O)N(C)C[C@@H](OC)[C@H](C)CN(C(=O)CC)[C@@H](C)CO2` is 44.7%.
